Test results reported in ChEMBL document CHEMBL5724796, “Tm Shift (DSF) assay results for EUbOPEN Chemogenomics Library” (2024).

Key:
Settings in all cases: Compound concentration 20.0 uM
[1] = biological target: Tyrosine-protein kinase ABL1 (Homo sapiens) (UniProt P00519)
[2] = biological target: Bromodomain-containing protein 4 (Homo sapiens) (UniProt O60885)
[3] = biological target: Cyclin-dependent kinase 2 (Homo sapiens) (UniProt P24941)
[4] = biological target: Casein kinase I isoform delta (Homo sapiens) (UniProt P48730)
[5] = biological target: Glycogen synthase kinase-3 beta (Homo sapiens) (UniProt P49841)
[6] = biological target: Mitogen-activated protein kinase 1 (Homo sapiens) (UniProt P28482)
[7] = biological target: T1, Aurora kinase A (Homo sapiens) (UniProt O14965)
T1 sequence (whole entry): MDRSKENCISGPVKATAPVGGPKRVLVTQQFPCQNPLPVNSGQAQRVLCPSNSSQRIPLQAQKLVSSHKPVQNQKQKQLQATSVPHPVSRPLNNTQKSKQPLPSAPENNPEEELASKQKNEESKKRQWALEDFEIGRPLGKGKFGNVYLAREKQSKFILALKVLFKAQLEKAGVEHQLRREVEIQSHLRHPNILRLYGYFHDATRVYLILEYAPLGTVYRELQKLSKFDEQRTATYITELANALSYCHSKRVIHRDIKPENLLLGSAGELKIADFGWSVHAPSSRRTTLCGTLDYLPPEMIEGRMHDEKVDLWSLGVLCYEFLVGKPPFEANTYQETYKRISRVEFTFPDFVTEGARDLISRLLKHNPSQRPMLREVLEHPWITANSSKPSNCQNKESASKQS

[8] = biological target: T2, Transcription intermediary factor 1-alpha (Homo sapiens) (UniProt O15164)
T2 sequence (whole entry): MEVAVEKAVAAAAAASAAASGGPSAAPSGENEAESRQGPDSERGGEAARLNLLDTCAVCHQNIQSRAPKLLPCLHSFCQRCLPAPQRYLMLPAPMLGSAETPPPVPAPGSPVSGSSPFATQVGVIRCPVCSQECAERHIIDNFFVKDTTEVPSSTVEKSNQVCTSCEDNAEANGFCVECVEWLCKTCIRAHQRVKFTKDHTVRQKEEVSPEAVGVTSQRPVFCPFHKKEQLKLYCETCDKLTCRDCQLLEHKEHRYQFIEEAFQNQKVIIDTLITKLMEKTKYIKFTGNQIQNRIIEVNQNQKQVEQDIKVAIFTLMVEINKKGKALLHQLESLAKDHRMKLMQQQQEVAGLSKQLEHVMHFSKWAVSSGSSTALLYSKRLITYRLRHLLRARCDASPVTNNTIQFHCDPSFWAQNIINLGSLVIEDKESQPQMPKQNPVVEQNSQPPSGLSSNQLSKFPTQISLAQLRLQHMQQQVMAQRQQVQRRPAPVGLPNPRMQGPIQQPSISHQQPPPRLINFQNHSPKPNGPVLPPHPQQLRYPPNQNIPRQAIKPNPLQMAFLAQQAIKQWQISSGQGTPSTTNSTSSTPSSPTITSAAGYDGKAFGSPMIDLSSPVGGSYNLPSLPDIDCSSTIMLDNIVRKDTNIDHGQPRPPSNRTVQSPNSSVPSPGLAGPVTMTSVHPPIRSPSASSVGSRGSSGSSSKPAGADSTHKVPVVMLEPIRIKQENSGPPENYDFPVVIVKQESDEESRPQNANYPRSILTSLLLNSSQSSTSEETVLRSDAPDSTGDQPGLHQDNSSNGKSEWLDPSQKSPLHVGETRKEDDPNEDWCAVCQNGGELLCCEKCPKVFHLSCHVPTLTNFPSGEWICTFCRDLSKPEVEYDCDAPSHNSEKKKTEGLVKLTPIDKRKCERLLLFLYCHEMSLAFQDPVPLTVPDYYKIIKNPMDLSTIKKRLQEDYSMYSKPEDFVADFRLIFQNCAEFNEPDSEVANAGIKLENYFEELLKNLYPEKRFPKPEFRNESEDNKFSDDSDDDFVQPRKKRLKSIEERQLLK

Chain of Glycogen synthase kinase-3 beta (Homo sapiens) (P49841 whole entry, looked up): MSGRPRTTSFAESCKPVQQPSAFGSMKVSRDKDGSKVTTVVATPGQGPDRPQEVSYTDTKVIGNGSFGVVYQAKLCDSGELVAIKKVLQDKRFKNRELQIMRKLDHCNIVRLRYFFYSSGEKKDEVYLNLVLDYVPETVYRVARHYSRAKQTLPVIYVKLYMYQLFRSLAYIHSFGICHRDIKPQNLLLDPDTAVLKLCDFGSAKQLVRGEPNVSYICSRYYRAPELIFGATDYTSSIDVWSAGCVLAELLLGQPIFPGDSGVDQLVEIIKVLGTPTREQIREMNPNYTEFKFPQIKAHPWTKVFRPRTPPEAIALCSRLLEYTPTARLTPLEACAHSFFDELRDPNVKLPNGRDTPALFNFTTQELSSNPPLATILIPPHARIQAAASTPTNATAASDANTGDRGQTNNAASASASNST
Chain of Tyrosine-protein kinase ABL1 (Homo sapiens) (P00519 whole entry): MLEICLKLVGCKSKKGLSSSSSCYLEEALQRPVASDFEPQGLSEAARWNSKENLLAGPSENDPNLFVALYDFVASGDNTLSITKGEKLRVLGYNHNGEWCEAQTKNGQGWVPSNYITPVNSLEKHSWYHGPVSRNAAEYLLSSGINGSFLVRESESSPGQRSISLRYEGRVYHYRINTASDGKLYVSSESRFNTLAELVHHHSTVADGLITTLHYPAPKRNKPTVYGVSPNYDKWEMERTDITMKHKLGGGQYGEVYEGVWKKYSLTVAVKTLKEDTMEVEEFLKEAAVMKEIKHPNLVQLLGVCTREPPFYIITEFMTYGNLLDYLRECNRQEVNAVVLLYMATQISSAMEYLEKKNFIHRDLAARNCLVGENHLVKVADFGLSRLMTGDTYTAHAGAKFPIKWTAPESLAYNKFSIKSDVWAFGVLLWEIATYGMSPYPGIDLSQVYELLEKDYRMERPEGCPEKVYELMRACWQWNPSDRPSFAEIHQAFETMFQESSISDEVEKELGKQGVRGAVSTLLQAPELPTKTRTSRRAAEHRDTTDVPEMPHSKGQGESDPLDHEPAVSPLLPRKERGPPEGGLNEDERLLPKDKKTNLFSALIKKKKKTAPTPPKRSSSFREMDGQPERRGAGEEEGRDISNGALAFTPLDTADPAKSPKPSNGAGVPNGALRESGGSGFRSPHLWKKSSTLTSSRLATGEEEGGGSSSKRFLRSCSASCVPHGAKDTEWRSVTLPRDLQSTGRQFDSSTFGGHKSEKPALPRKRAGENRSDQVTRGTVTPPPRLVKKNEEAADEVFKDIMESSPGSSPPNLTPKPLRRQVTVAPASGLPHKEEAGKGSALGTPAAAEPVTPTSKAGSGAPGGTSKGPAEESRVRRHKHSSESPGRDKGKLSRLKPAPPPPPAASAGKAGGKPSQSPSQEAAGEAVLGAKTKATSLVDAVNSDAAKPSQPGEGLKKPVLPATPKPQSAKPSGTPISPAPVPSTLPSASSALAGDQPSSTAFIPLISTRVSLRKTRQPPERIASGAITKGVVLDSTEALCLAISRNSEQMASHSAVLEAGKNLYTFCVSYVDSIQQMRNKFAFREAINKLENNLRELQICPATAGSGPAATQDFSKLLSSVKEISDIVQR
Chain of Mitogen-activated protein kinase 1 (Homo sapiens) (P28482 whole entry): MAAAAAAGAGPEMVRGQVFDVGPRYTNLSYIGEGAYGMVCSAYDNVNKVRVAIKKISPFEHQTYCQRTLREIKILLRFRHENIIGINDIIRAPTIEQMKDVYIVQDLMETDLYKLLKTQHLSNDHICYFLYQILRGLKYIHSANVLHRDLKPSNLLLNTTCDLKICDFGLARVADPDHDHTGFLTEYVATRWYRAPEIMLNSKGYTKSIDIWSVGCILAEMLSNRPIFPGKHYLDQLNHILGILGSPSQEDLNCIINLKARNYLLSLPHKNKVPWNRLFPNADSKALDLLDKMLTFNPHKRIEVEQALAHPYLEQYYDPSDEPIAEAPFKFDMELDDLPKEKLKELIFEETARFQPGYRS
Chain of Casein kinase I isoform delta (Homo sapiens) (P48730 whole entry, looked up, canonical isoform): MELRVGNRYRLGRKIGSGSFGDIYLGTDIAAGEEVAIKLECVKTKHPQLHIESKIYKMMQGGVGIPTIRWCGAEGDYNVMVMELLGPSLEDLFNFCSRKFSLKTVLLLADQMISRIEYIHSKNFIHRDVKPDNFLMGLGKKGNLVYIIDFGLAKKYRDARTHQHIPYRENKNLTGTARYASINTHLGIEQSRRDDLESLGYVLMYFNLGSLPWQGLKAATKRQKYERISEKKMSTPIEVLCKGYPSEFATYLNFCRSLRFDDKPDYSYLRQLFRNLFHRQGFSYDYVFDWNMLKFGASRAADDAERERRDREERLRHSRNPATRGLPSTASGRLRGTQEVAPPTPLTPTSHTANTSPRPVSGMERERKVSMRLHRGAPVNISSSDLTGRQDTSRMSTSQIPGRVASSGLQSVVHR

| Compound | ΔTm [1] [°C] | ΔTm [2] [°C] | ΔTm [3] [°C] | ΔTm [4] [°C] | ΔTm [5] [°C] | ΔTm [6] [°C] | ΔTm [7] [°C] | ΔTm [8] [°C] |
| --- | --- | --- | --- | --- | --- | --- | --- | --- |
| O=c1[nH]ccc2cc(F)c(NS(=O)(=O)c3ccc(N4CC[C@@H](O)C4)s3)cc12 | 0.78 | -1.78 | 0.35 | 0.39 | -0.79 | 0.11 | -0.16 | -0.69 |
| FC(F)(F)Cn1cc(-c2ccncc2)c(-c2ccc(OCc3ccc4ccccc4n3)cc2)n1 | 1.54 | -3.29 | 0.14 | 1.23 | -1.19 | 0.65 | 0.56 | -0.98 |
| COc1cc(C(=O)N2C[C@H](N)CC[C@@H]2C)cc2nc(-c3cc4cccnc4n3CC3CC3)n(C)c12 | 0.14 | 0.61 | 0.15 | -0.38 | -1.31 | -0.7 | -1.15 | 0.53 |
| CNCCN(C)Cc1cn[nH]c1-c1ccc(OC2CC(OCCC3CCOCC3)C2)cc1 (stereo unspecified) | 0.66 | -1.82 | 0.43 | 0.19 | -0.94 | 0.05 | -0.58 | -1.33 |
| O=C(N1CCCCC1c1ccccc1)n1cc(-c2ccc(-c3cccc(CO)c3)cc2)nn1 (stereo unspecified) | -2.74 | -2.31 | -2.39 | -10.5 | -1.86 | -9.96 | -5.38 | 2.17 |
| CN(Cc1ccccc1)c1ccc2cc(C(=O)O)c(=O)oc2c1 | 0.44 | 2.11 | 0.37 | 0.11 | 0 | 0.54 | -1.09 | 0.17 |
| COc1cc(Cl)ccc1C1=CN(c2ccc(-c3ccccc3OC)cc2)C2=NCCCN12 | 0.67 | -3.63 | -0.6 | -0.21 | -0.51 | -0.14 | -2.63 | -1.41 |
| NS(=O)(=O)OC[C@H]1C[C@@H](Nc2ccnc3cc(-c4cccc(SC(F)(F)F)c4)nn23)[C@H](O)[C@@H]1O | 1.49 | 1.04 | 0.04 | 0.4 | -1.24 | 0.75 | -1.12 | 1.39 |
| Cc1cc(/N=N/c2ccc(S(=O)(=O)Nc3ccccn3)cc2)c(N)cc1O | 0.27 | 9 | 1.3 | -0.2 | -0.93 | 0.31 | -2.28 | 1 |
| NC(=O)c1cnc(N[C@@H]2CCCC[C@@H]2N)nc1Nc1cccc(-n2nccn2)c1 | 3.49 | -1.09 | 5.92 | 6.3 | 5.98 | 4.33 | 2.17 | 0.1 |
| Cc1ncsc1-c1ccc([C@H](C)NC(=O)[C@@H]2C[C@@H](O)CN2C(=O)[C@@H](NC(=O)CNC(=O)c2ccc(F)c(-c3ccc(N4C[C@@H](C)N(C)[C@@H](C)C4)c(NC(=O)c4c[nH]c(=O)cc4C(F)(F)F)c3)c2)C(C)(C)C)cc1 | -0.64 | -6.28 | -0.94 | 0.81 | -3.51 | -15.7 | -5.35 | 1.29 |
| O=C(NCc1ccc(F)cc1)C1CCN(S(=O)(=O)c2cc(Cl)cc(Cl)c2)CC1 | 0.19 | 1.03 | 0.65 | -0.2 | -0.78 | 1.32 | -1.86 | 0.75 |
| COc1cc2c(cc1OC)[C@H]1C[C@@H](OC(=O)[C@@H](N)C(C)C)[C@H](CC(C)C)CN1CC2 | 0.26 | 1.87 | 0.58 | -0.31 | -0.94 | 0.3 | -1.54 | 0.19 |
| N[C@H](C(=O)O)[C@H](OCc1cccc(NC(=O)c2ccc(C(F)(F)F)cc2)c1)C(=O)O | 0.24 | -3.61 | -0.09 | -0.32 | -0.8 | 0.12 | -2.5 | 0.13 |
| CCNC(=O)c1noc(-c2cc(C(C)C)c(O)cc2O)c1-c1ccc(CN2CCOCC2)cc1 | 0.97 | -0.86 | 0.79 | 0.41 | 0.48 | -0.06 | 0.68 | 0.38 |
| CCOc1ccc(Cc2cc([C@]34OC[C@](CO)(O3)[C@@H](O)[C@H](O)[C@H]4O)ccc2Cl)cc1 | 0.25 | 2.11 | 0.62 | -0.26 | -0.1 | 0.67 | -0.99 | 1.7 |
| CC(C)Nc1cc(-c2c[nH]c(C(=O)N[C@H](CO)c3cccc(Cl)c3)c2)c(Cl)cn1 | 1.43 | 6.89 | 8.63 | 0.57 | 14.2 | -1.26 | 13.7 | 0.98 |
| COc1c(CN)cc(CN)cc1OCCCN1Cc2ccccc2C1 | 0.19 | -1.72 | -0.14 | -0.24 | -0.15 | 0.22 | -2.26 | 0.95 |
| Cn1cc(NC(=O)c2cc(F)cc(F)c2)c(C(=O)NC2CCNCC2)n1 | 0.23 | -2.12 | -0.02 | 1.02 | -0.14 | -0.35 | -0.65 | -0.68 |
| CC(C)(F)C[C@H](N[C@@H](c1ccc(-c2ccc(S(C)(=O)=O)cc2)cc1)C(F)(F)F)C(=O)NC1(C#N)CC1 | 0.21 | -2.13 | -0.11 | -0.06 | 0 | -1.51 | -0.27 | -1.8 |
| CCN(C(=O)c1cc(F)ccc1Oc1cncnc1N1CC2(CCN(C[C@H]3CC[C@H](NS(=O)(=O)CC)CC3)CC2)C1)C(C)C | 0.7 | -2.35 | 0.16 | -0.01 | -0.74 | 0.48 | -2.26 | 0.24 |
| Cc1cc(C)cc(Oc2ccc(CNC(=O)[C@H](C)N)cc2C)c1 | 1.83 | -1.81 | 0.25 | 0.15 | -1.22 | -0.21 | -0.6 | -1.58 |
